# GAA850 FXN act: frataxin GAA850 promoter activation; HEK293 lucGAA850 FXN promoter luciferase reporter, 24 h; percent of 10 µM SAHA response; activation, % at 6 µM; AID 540364; hit rate 0.56% among 360,000;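 active = activation above the average of all compounds screened plus 3 SD, cutoff fixed separately per campaign, cut at about 7.5% in these data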;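 also: 0% = DMSO wells and 100% = 10 µM SAHA wells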
# MITF TRPM1 HTS: MITF TRPM1 promoter activation in melanoma cells; AID 588334; activation, % at 12.5 µM; hit rate 0.75% among 300,000; SK-MEL-5 TRPM1-promoter luciferase, 24 h; % of positive control, neutral wells = 0;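 active = mean activation of at least 80% with every replicate also reaching 80%; inconclusive = mean reaches 80% but some replicate falls short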;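 also: 0% = neutral control wells and 100% = parthenolide positive control wells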
# esBAF inh: blocks esBAF chromatin remodeling in mouse ES cells; Bmi1-luciferase knock-in reporter, 24 h; 100% = twice the neutral-well signal; reporter increase, % at 12.5 µM; hit rate 2% among 350,000; AID 602393; in the data active = activation above about 40%; inconclusive = no clear call, values can overlap the other calls;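 also: 0% = median of the plate's neutral control wells and 100% = double that signal; a rise in the Bmi1 reporter signal indicates esBAF inhibition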
# Statin myotox sup: suppression of simvastatin myotoxicity | AID 602340 | hit rate 0.78% among 330,000 | rescue of ATP level, % at 7.49 µM | C2C12 myotubes + simvastatin, ATP luminescence, 48 h; scaled: DMSO 0, geranylgeraniol control 100;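 active = mean ATP rescue above about 67%, or every replicate alone reaching that limit, limit read from the data, passing the limit was not always enough; inconclusive = no clear call, values can overlap the other calls; inactive = mean under the limit and some replicate under it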;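 also: myotubes were challenged with 10 µM simvastatin during compound exposure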
# Wnt act: Wnt/beta-catenin pathway activation | Wnt/beta-catenin reporter cell assay, activator, plate reader | activation, % at 9.35 µM | hit rate 1.2% among 300,000 | AID 743398; in the data active = activation above about 30%, passing the limit was not always enough; inconclusive = no clear call, values can overlap the other calls;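 also: 0% = neutral control wells and 100% = positive control wells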
# * hit, by the source's call; ? = inconclusive; . = no result shown. Sampled rows, rich in hits. Any-hit rate of the full collection: about 3.3%.
SMILES,GAA850 FXN act,MITF TRPM1 HTS,esBAF inh,Statin myotox sup,Wnt act
CC(C)C#Cc1ccc2c(c1)O[C@@H](CN(C)C(=O)c1cccc(F)c1)[C@@H](C)CN([C@H](C)CO)S2(=O)=O,.,.,0,15,.
O=C(Nc1ccc(-c2noc(-c3ccccc3F)n2)cc1)c1cccs1,3,?,32,10,11
N/C(=N\OC(=O)C1CCCCC1)c1ccc(Br)cc1,2,.,66*,3,25
COc1ccccc1NC(=O)C(=O)NCCC1CCCCN1S(=O)(=O)c1ccccc1 (stereo not given),0,-11,-5,6,0
O=C(COC(=O)c1ccccc1Br)NC1CCCCCCC1,1,35,.,.,-4
COc1ccc(Nc2oc(-c3ccc(Cl)cc3)nc2C#N)cc1,-2,31,58*,-30,13
COc1ccccc1C(=O)Nc1cc2ccccc2oc1=O,4,10,10,-18,.
COc1cccc(-c2cnc3c(NC=O)cc(-c4ccccc4)cn23)c1,-2,.,1,-39,-1
O=C(c1ccccn1)N1C[C@@H]2[C@H](c3ccccc31)[C@H](CO)N2C(=O)c1ccccn1,.,.,1,29,.
CC(C)(C)C1CCC(C(=O)Nc2nccs2)CC1 (stereo not given),-1,.,53*,-2,0
CCN(CC)S(=O)(=O)c1cccc(-c2nc3n(n2)Cc2ccccc2-3)c1,3,-16,75*,-21,-2
CN(C)c1ccc(C(=O)OCC(=O)N2CCCCCC2)cc1,3,64,47*,5,-2
COc1ccccc1-c1noc(CCC(=O)N2CCN(c3cc(C)ccc3C)CC2)n1,1,10,-4,1,-3
O=C(N/N=C/c1ccc2c(c1)OCO2)c1cccs1,7,27,33,-11,-4
CCC(C)NC(=O)c1cc(-c2ccc(OC)cc2)on1 (stereo not given),2,101*,-11,-5,.
O=C(CC1CC1)N1[C@@H](CO)[C@@H]2c3ccccc3N(S(=O)(=O)c3ccc(F)cc3)C[C@@H]21,.,.,-1,-16,.
Cc1cccnc1NC(=O)c1ccc(S(=O)(=O)N2CCCCCC2)cc1,0,6,.,.,-2
Cc1cccc(/C=C(\c2nc3ccccc3[nH]2)S(=O)(=O)c2ccccc2)c1,-7,-85,5,78*,41*
Cc1cccc(-c2noc(-c3ccc(Cl)cc3[N+](=O)[O-])n2)c1,7,71,.,.,43*
COc1ccc(CCN2C(=O)C3C(C2=O)C2C=CC3C23CC3)cc1OC (stereo not given),0,7,24,118*,-1
O=C(c1cc(-c2ccc(Cl)cc2Cl)on1)N1CCCC1,-1,3,-49,15,-1
O=C(C[C@@H]1C[C@H]2c3cc(NC(=O)NC4CCCC4)ccc3O[C@H]2[C@@H](CO)O1)NCc1ccc(Oc2ccccc2)cc1,.,.,3,0,.
CC(C)NC(=O)c1ccc(-c2ccccc2C(F)(F)F)o1,6,76,47*,-9,.
CCOc1cccc(C(=O)NC(=S)Nc2ccc3c(c2)OCCO3)c1,1,103*,?,-28,-1
Cc1nn(C)cc1NC(=O)C[C@@H]1CC[C@H]2[C@@H](COc3ccc(NC(=O)NC(C)C)cc3C(=O)N2C)O1,.,.,2,-5,.
SMILES,GAA850 FXN act,MITF TRPM1 HTS,esBAF inh,Statin myotox sup,Wnt act
O=C(CCN1CCCCC1)N[C@H]1CC[C@@H](CCn2cc(-c3ccccc3)nn2)O[C@H]1CO,.,.,-1,10,.
CCOc1ccc(NC(=O)CN(c2ccc(OC)cc2)S(C)(=O)=O)cc1,4,57,67*,111*,.
COc1cccc(Nc2nc(-c3ccc4c(c3)OCCO4)cs2)c1,-2,87*,.,.,.
C[C@@H]1CCCCO[C@H](CN(C)S(=O)(=O)c2cn(C)cn2)[C@H](C)CN([C@@H](C)CO)C(=O)c2cc(NC(=O)Nc3ccc4c(c3)OCO4)ccc2O1,.,.,5,.,.
CCCCCCOC(=O)c1ccc(OC(=O)c2cccnc2)cc1,-1,64,52*,24,.
Cc1noc(C)c1S(=O)(=O)N(C)C[C@H]1Oc2ccc(NC(=O)C3CC3)cc2CC(=O)N([C@H](C)CO)C[C@@H]1C,.,.,3,-26,.
Cc1ccc(-c2cc(C(=O)NC3CCCC3)no2)cc1,4,125*,39,-13,29

# High-throughput results deposited in PubChem BioAssay by several laboratories.
